These results are taken from PubChem BioAssay (NCI).

Common to all, as to test: NCI-60 one-dose screen, 48 h (100 = growth as untreated, 0 = no growth, -100 = all killed)
For one test, the system named is DU-145 prostate. The note with it: 10 µM unless noted.
The next test relates to K-562 leukemia. The note with it: 10 µM unless noted.
The subject of the next test is MALME-3M melanoma. The note with it: 10 µM unless noted.
In another test the test system is MDA-MB-231 breast. The note with it: 10 µM unless noted.
A further test deals with RXF 393 renal. The note with it: 10 µM unless noted.
A further test deals with SF-268 CNS. The note with it: 10 µM unless noted.
Another test deals with SF-295 CNS. The note with it: 10 µM unless noted.
Another test deals with SF-539 CNS. The note with it: 10 µM unless noted.
A further test concerns UACC-257 melanoma. To be noted: 10 µM.
For another test, the system named is M14 melanoma. To be noted: 10 µM unless noted.

Compounds without any hit were thinned out: in the full panel of roughly 83,000, 20% have a hit.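 Method: cells in 96-well plates; compound added at one concentration; 48 h incubation; percent growth measured; values under 10 scored active.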 Unmarked numbers belong to inactive results. The source made the active and inactive calls.

On to `CCN(CC)CCN1C(=O)c2c(c3c4cc(Br)ccc4[nH]c3c3ccc4ccccc4c23)C1=O`, for which the growth with DU-145 prostate was -94.1% (active); with K-562 leukemia, -64.8% (active); in the test with MALME-3M melanoma, -69.1% (active); in the test on MDA-MB-231 breast it was -65.3% (active); in the test with RXF 393 renal, -77.3% (active); in the test with SF-268 CNS, -42.2% (active). Further, the growth was -89% (active) with SF-295 CNS, -96.9% (active) in the test on SF-539 CNS, 103% with UACC-257 melanoma and -63.9% (active) in the test on M14 melanoma.
Turning to `COc1cc(C(=O)c2cc(C(C)=O)c3c4ccccc4ccn23)cc(OC)c1OC`, the growth with DU-145 prostate is 94.4%; in the test on K-562 leukemia, 23.9%; in the test on MALME-3M melanoma, 64.6%; with MDA-MB-231 breast, 54.7%; in the test on RXF 393 renal, 49.2%; with SF-268 CNS, 74.3%. The growth with SF-295 CNS was 55.2%; with SF-539 CNS it was 75.3%; in the test with UACC-257 melanoma, 75.8%; with M14 melanoma, 58.6%.
For the compound `CCOC(=O)C1=C(C)Nc2nc3ccccc3n2C1c1ccccc1` (stereo not given), the growth in the test on DU-145 prostate is 105%; in the test on K-562 leukemia, 76.1%; in the test on MALME-3M melanoma, 94.3%; in the test on MDA-MB-231 breast, 95.8%; in the test with RXF 393 renal it was 107%; with SF-268 CNS, 102%. For the same compound, the growth in the test on SF-295 CNS was 102%; in the test with SF-539 CNS, 96.9%; with UACC-257 melanoma, 97.4%; with M14 melanoma it was 102%.
For the compound `Brc1cccc(/C=N/Nc2nc(N/N=C/c3cccc(Br)c3)nc(N3CCOCC3)n2)c1`, the growth was 27.3% in the test with DU-145 prostate; 14.5% with K-562 leukemia; -54% (active) in the test with MALME-3M melanoma; 66.1% in the test on MDA-MB-231 breast; -68% (active) with RXF 393 renal; 68.4% in the test with SF-268 CNS. For the same compound, the growth with SF-295 CNS was 29.1%; in the test with SF-539 CNS it was 56.4%; with UACC-257 melanoma it was 35.9%; in the test with M14 melanoma it was 31.7%.
Take `O=C(COc1ccc(C2SCC(=O)N2c2ccccc2)cc1)c1ccccc1` (stereo not given): the growth was 102% in the test on DU-145 prostate; 88.9% with K-562 leukemia; 100% in the test on MALME-3M melanoma; 81.6% in the test with MDA-MB-231 breast; 91.2% in the test on RXF 393 renal; 93.4% in the test on SF-268 CNS. Also, the growth is 96.9% in the test on SF-295 CNS, 101% in the test with SF-539 CNS, 102% with UACC-257 melanoma and 102% with M14 melanoma.
As to `O=C1[C@H]2Cc3c([nH]c4ccccc34)[C@@H](c3c(Cl)cccc3Cl)N2C(=O)CN1C1CCN(Cc2ccccc2)CC1`, the growth was 39.2% in the test with DU-145 prostate; 5.96% (active) in the test on K-562 leukemia; 61.4% in the test on MALME-3M melanoma; 89.3% in the test with MDA-MB-231 breast; 81.6% in the test on RXF 393 renal; 73.8% with SF-268 CNS. Moreover, the growth is 106% with SF-295 CNS, 93.5% in the test on SF-539 CNS, 105% with UACC-257 melanoma and 78.1% with M14 melanoma.
For `N#C/C(=C\c1ccc2ccccc2c1)C(=O)Nc1sc2c(c1C#N)CCC2`, the growth in the test on DU-145 prostate was 103%; in the test on K-562 leukemia it was 96.2%; with MALME-3M melanoma it was 116%; with MDA-MB-231 breast, 98.1%; in the test with RXF 393 renal it was 107%; in the test on SF-268 CNS, 103%. Further, the growth in the test on SF-295 CNS was 95.3%; with SF-539 CNS, 102%; with UACC-257 melanoma, 108%; in the test with M14 melanoma it was 106%.
With `O=C1c2c(c3c4cccnc4[nH]c3c3ccc4ccccc4c23)C(=O)N1CCN1CCCCC1`, the growth in the test on DU-145 prostate was 41.7%; in the test with K-562 leukemia, 40.5%; with MALME-3M melanoma, 77%; in the test on MDA-MB-231 breast, 96%; in the test with RXF 393 renal it was 70.5%; with SF-268 CNS, 43.2%. Besides, the growth in the test on SF-295 CNS is 28.5%; in the test with SF-539 CNS, 54.2%; in the test with UACC-257 melanoma, 94%; with M14 melanoma it was 45.8%.
As for `CN(C)C(=O)C1=NC(CO)C(=O)N(c2ccc(Cl)cc2)N1` (stereo not given), the growth in the test with DU-145 prostate was 107%; in the test on K-562 leukemia, 109%; in the test with MALME-3M melanoma, 101%; with MDA-MB-231 breast, 97.9%; in the test on RXF 393 renal, 120%; in the test with SF-268 CNS it was 97.8%. For the same compound, the growth in the test on SF-295 CNS was 103%; with SF-539 CNS it was 95.8%; in the test with UACC-257 melanoma it was 107%; in the test with M14 melanoma, 92.8%.
As for `O=C(COc1cccc2cccnc12)Nc1ccc(C(=O)/C=C/c2ccc(Cl)cc2)cc1`, the growth is 88.7% with DU-145 prostate; 47.4% with K-562 leukemia; 108% in the test with MALME-3M melanoma; 93.4% with MDA-MB-231 breast; 92.5% in the test with RXF 393 renal; 93.7% in the test with SF-268 CNS. Also, the growth in the test on SF-295 CNS is 91.6%; with SF-539 CNS it was 93.5%; in the test with UACC-257 melanoma, 99.8%; in the test with M14 melanoma, 99.5%.
Regarding `CCN1C(=O)N(CC)C2SC(N/N=C/c3ccc(F)cc3)=NC21` (stereo not given), the growth in the test on DU-145 prostate is 16%; in the test on K-562 leukemia it was 14.2%; with MALME-3M melanoma, 54.7%; in the test on MDA-MB-231 breast, 32.4%; with RXF 393 renal, 47.3%; in the test with SF-268 CNS it was 42.4%. Moreover, the growth was 12.1% with SF-295 CNS, -4.01% (active) with SF-539 CNS, 57.8% in the test with UACC-257 melanoma and 14.6% in the test on M14 melanoma.
As for `Clc1ccc(-c2csc(N/N=C/c3nc4ccccc4n3C3CC3)n2)cc1`, the growth is 113% in the test with DU-145 prostate; 107% in the test with K-562 leukemia; 96.3% with MALME-3M melanoma; 96.7% with MDA-MB-231 breast; 107% in the test on RXF 393 renal; 94.7% in the test with SF-268 CNS. In addition, the growth was 96.5% in the test on SF-295 CNS, 99.4% in the test with SF-539 CNS, 91% in the test with UACC-257 melanoma and 91.9% with M14 melanoma.
Turning to `CC(C)Sc1nc(NC2CC2)c(C#N)c(-c2ccccc2)n1`, the growth is 99.1% with DU-145 prostate; 87.6% with K-562 leukemia; 57.1% with MALME-3M melanoma; 82% with MDA-MB-231 breast; 77.5% with RXF 393 renal; 95.8% in the test on SF-268 CNS. The growth with SF-295 CNS was 72%; with SF-539 CNS, 82.2%; in the test on UACC-257 melanoma, 102%; in the test on M14 melanoma it was 95.1%.
